Measured values taken from ChEMBL document CHEMBL3988442, “University of Dundee, Small-Polar-MMV Screening Library” (2021).
The whole screen tested about 48,000 compounds, of which about 13,000 (27%) showed an effect of 50% or more. This is one part of the list.

Tested on: Wolbachia pipientis
Experiment: Anti-Wolbachia Cell-Based Screen
Format: functional
Set-up: scale not given: in the data most compounds retested in dose-response had high values
Details: 5 µM

In order of falling “Percent Effect” value:
1. O=C(CO)N1CCCC(c2cc(C(F)(F)F)[nH]n2)C1 (stereo not drawn)  144.8%
2. NC(=O)c1cc(C2CCCN(C(=O)CCc3ccncc3)C2)n[nH]1 (stereo not drawn)  120%
3. CSc1ccccc1C(=O)N1CCN(C)C2(CCC(=O)N(C)CC2)C1 (stereo not drawn)  119%
4. CCCC1c2cccn2CCN1S(=O)(=O)N1CCOCC1 (stereo not drawn)  118.3%
5. OCCN1CCN(Cc2coc(-c3cccc(Cl)c3)n2)CC1  116.8%
6. Cc1ccc2cc(CNCCN3CCCC3)c(=O)[nH]c2c1  112.1%
7. COCc1nnc(C(=O)N2CC(N3CCCCC3)C2)o1  110.5%
8. OCCN1CCN(Cc2coc(-c3cccc(F)c3)n2)CC1  105.3%
9. Cc1ccc(C(=O)N2CCN(C)C3(CCC(=O)N(C)CC3)C2)c(F)c1 (stereo not drawn)  104.4%
10. COCc1nnc(C(=O)N2CCCC(O)C2)o1 (stereo not drawn)  102.5%
11. O=c1[nH]c2ccccc2cc1CNCCCN1CCOCC1  102.3%
12. Cc1[nH]ccc1C(=O)N1CCN(C)C2(CCC(=O)N(C)CC2)C1 (stereo not drawn)  98.32%
13. Cc1cc(C)c2cc(CNCCCN3CCOCC3)c(=O)[nH]c2c1  97.61%
14. Cc1ccc2[nH]c(=O)c(CNCCCN3CCOCC3)cc2c1  96.42%
15. NC(=O)c1cc(C2CCCN(C(=O)CCc3cccs3)C2)n[nH]1 (stereo not drawn)  95.12%
16. NC(=O)c1cc(C2CCCN(C(=O)CCc3ccccn3)C2)n[nH]1 (stereo not drawn)  94.78%
17. Cc1cc(F)ccc1C(=O)N1CCN(C)C2(CCC(=O)N(C)CC2)C1 (stereo not drawn)  91.8%
18. COCc1nnc(C(=O)N2CCC(N3CCCCC3)CC2)o1  90.19%
19. CCC1c2cccn2CCN1S(=O)(=O)N1CCOCC1 (stereo not drawn)  79.2%
20. CCOCCN1CCN(Cc2coc(-c3cccc(F)c3)n2)CC1  74.94%
21. CN(C)c1nc2c(c(=O)[nH]1)CCN(C(=O)c1c[nH]c(=O)c(Cl)c1)C2  24.13%
22. Cc1[nH]ccc1C(=O)N1CCC2(CC1)c1nc[nH]c1CCN2CC(C)C  14.8%
23. Cc1ccc(S(=O)(=O)N2CCN(C)C3(CCC(=O)N(C)CC3)C2)s1 (stereo not drawn)  14.37%
24. Cc1cc(C)nc(CNC(=O)C(c2cccnc2)N2CCOCC2)n1 (stereo not drawn)  12.66%
25. CCCc1nnc(N2CCC(N3CCCCCC3)CC2)o1  12.1%
26. Cc1noc(CNc2cccc(C(=O)N3CCCC(O)C3)c2)n1 (stereo not drawn)  7.269%
27. CC(CCc1ccccc1)NC(=O)CNCCCN1CCOCC1.O=C(O)C(=O)O (stereo not drawn)  7.217%
28. O=S(=O)(N1CCOCC1)N1CCc2sccc2C1  7.177%
29. Cc1nnc(NC(=O)N2CCC(N3CCCCC3)CC2)s1  6.357%
30. CCc1nc(C)c(C2CC(=O)Nc3c2c(-c2ccccn2)nn3C)[nH]1 (stereo not drawn)  6.33%
31. O=C([C@H]1COC[C@H]2CN(C3CCOCC3)C[C@H]21)N1CCCCO1  5.01%
32. CC(C)=CCCN1CCN(C)C2(CCC(=O)N(C)CC2)C1 (stereo not drawn)  4.747%
33. CCN1CCN(Cc2coc(-c3cccc(F)c3)n2)CC1  3.559%
34. O=C(C1CC1)N1CCN(Cc2coc(-c3ccc(Cl)cc3)n2)CC1  3.08%
35. Fc1cccc(-c2nc(CN3CCn4c(nnc4C4CC4)C3)co2)c1  2.763%
36. O=S(=O)(N1CCOCC1)N1CCCCC1CCc1ccc(O)cc1 (stereo not drawn)  2.652%
37. Cc1cccc(CCC(=O)N2CCCC(c3cc(C(N)=O)[nH]n3)C2)c1 (stereo not drawn)  2.373%
38. OCCN1CCN(Cc2cc(Cl)cc3cccnc23)CC1  0.645%
39. Cc1c(C(=O)N2CCC(N3CCCCC3)CC2)n(C)c2ccc(Cl)cc12  0.1052%
40. NC(=O)c1cc(C2CCCN(C(=O)CCc3ccsc3)C2)n[nH]1 (stereo not drawn)  -0.264%
41. Cc1ccc2cc(CN(C)Cc3ncc[nH]3)c(=O)[nH]c2c1  -0.6566%
42. COCC1CN(C(=O)c2cnc(C)cn2)Cc2ncnn2C1 (stereo not drawn)  -2.14%
43. NC(=O)c1cc(C2CCCN(CCc3ccccn3)C2)n[nH]1 (stereo not drawn)  -3.119%
44. CC(C)CC(C)NC1CCN(c2cccc(-c3cscn3)c2)CC1 (stereo not drawn)  -3.86%
45. Cc1nc(C)c(-c2ccn(CC(=O)Nc3cnn(C)n3)n2)s1  -4.351%
46. COc1ccc(NC(=O)CN2CCS(=O)(=O)CC2)cn1  -4.778%
47. O=C(Cc1ccc2c(c1)OCO2)N1CCCN(c2nccs2)CC1  -6.237%
48. Cl.O=C(NC[C@@]1(COc2cnccn2)C[C@@H](O)[C@@H](O)C1)C1CCOCC1  -6.345%
49. O=C(Cc1cccnc1)N1CCCC(c2cc(C(F)(F)F)[nH]n2)C1 (stereo not drawn)  -6.416%
50. Cc1ccc2cc(CNCCCN3CCOCC3)c(=O)[nH]c2c1  -6.489%
51. CC(C)(C#N)C(=O)N1CCCC(c2cc(C(F)(F)F)[nH]n2)C1 (stereo not drawn)  -7.065%
52. Cc1ccc(C)c(S(=O)(=O)N2CCN(C)C3(CCC(=O)N(C)CC3)C2)c1 (stereo not drawn)  -7.559%
53. CC1CCN(S(=O)(=O)N2CCn3cccc3C2C)CC1 (stereo not drawn)  -8.051%
54. Cc1ccc(C(=O)N2C[C@@H](OCC3CCOCC3)[C@H]3OCCC[C@H]32)o1  -9.797%
55. CN1CC2(CCCN(C(=O)c3cnc4ccc(F)cc4c3O)C2)OC1=O (stereo not drawn)  -10.25%
56. c1ccc(-c2nnn3c2COC(CNCC2CC2)C3)cc1 (stereo not drawn)  -10.69%
57. C[C@@H](NC(=O)c1ccc(Cl)cc1)c1onc(-c2cccnc2)c1C(=O)O.Cl  -10.74%
58. Cc1cc(C)cc(CNCCS(=O)(=O)N2CCOCC2)c1  -11.28%
59. CC1c2cccn2CCN1S(=O)(=O)N1CCCCCC1 (stereo not drawn)  -11.34%
60. Cc1ccc2cc(CN(C)Cc3ccncn3)c(=O)[nH]c2c1  -11.97%
61. CCCN(CCC)Cc1nnsc1Cl  -13.3%
62. COc1cccc(OCc2cc(C(=O)NC[C@@H]3CCCN3)n[nH]2)c1  -13.46%
63. CC(C)N1CC2(CCC1=O)CCN(C(=O)c1cc(F)ccc1Cl)CC2  -13.76%
64. Cc1noc(CNc2ccccc2C(=O)N2CCCC(O)C2)n1 (stereo not drawn)  -16.45%
65. CN1CCC2(CC1)CN(C(=O)c1cccc3cccnc13)CCN2C  -18.03%
66. Cc1csc(S(=O)(=O)N2CCN(C)C3(CCC(=O)N(C)CC3)C2)c1 (stereo not drawn)  -20.06%
67. CCC(C)(N)c1nc(=O)c(C(C)C)c(C)[nH]1.Cl (stereo not drawn)  -21.29%
68. COCc1nnc(C(=O)N(C)Cc2ccc(OC)cc2)o1  -21.92%
